This note sets out measurements from PubChem BioAssay.

Each structure is given as a SMILES string. For part of these data: Results with a measured potency or affinity are listed apart. Active and inactive are the calls of the source.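 Rule for the calls, unless noted: active = signal rise over 3 SD above mean of control wells given weak agonist, in both repeats and first screen; inactive = the rest.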

Experiment [1] relates to TRPC4 beta (transient receptor potential cation channel C4), mouse. In words: activators of mouse TRPC4 channel, confirmation, cell-based, Fluo4 calcium, HEK293 TRPC4beta/mu-opioid, duplicates, 10 µM (AID 2426;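 active = fluorescence ratio normalized to control raised more than 50% in primary screen plus both repeat runs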). The following applies: Fluo4 calcium fluorescence, at 10 µM; active compounds read high.
In experiment [2] the test system is transient receptor potential cation channel C4 beta (TRPC4), mouse. The experiment can be described thus: activators of mouse TRPC4 channel, confirmation, cell-based, second round, Fluo4, HEK293 TRPC4beta/mu-opioid, 1 µM (AID 2461;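 active = primary screen active and over 50% activation in each of two duplicate runs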). The note with it: Fluo4 calcium fluorescence, at 1 µM; active compounds read high.
Experiment [3] relates to TRPC4 (transient receptor potential cation channel C4 beta), mouse. The experiment can be described thus: positive allosteric modulators of mouse TRPC4, confirmation, cell-based, second round, Fluo-4, HEK293 TRPC4beta/mu-opioid, 1 µM (AID 2554;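 active = primary screen hit whose fluorescence ratio, in both repeats, exceeds the weak agonist control mean by 3 SD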). The following applies: DAMGO EC20, Fluo-4 calcium flux, at 1 µM; active compounds read high.
In experiment [4] the test system is TRPC4 beta (transient receptor potential cation channel C4), mouse. The experiment can be described thus: positive allosteric modulators of mouse TRPC4, confirmation, cell-based, Fluo-4, HEK293 TRPC4beta/mu-opioid (AID 2555;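 active = primary screen hit whose calcium fluorescence ratio, in both repeats, exceeds the weak agonist control mean by 3 SD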). The following applies: DAMGO EC20, Fluo-4 calcium flux, at 10 µM; active compounds read high.
In experiment [5] the target is Short transient receptor potential channel 4 (Mus musculus) (UniProt Q9QUQ5). The experiment can be described thus: inhibitors of mouse TRPC4 channel, confirmation, cell-based, Fluo4, HEK293 TRPC4beta/mu-opioid (AID 2636;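 active = calcium signal cut by more than 3 SD below the full-agonist control yet still positive, in both repeats and the earlier primary screen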). The following applies: DAMGO, Fluo4 calcium flux, at 10 µM; active compounds read high.
For experiment [6] the target is unchanged. In words: inhibitors of mouse TRPC4 channel, confirmation, cell-based, second round, Fluo4, HEK293 TRPC4beta/mu-opioid, 1 µM (AID 2637;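 active = calcium signal ratio cut to more than 3 SD under the fully stimulated control mean yet still positive, in both repeats and the primary screen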). The note with it: Fluo4 calcium flux, DAMGO, at 1 µM; active compounds read high.
Experiment [7] has the same target. The experiment can be described thus: mouse TRPC4 channel activators, dose response, cell-based, HEK293 TRPC4/mu-opioid, Fluo-4 calcium (AID 434937;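 active = primary screen activator hit with a dose response curve and TRPC4 channel activation at any tested dose; inactive = no activation, no dose response, or not a primary hit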).
Experiment [8] shares this target. The experiment can be described thus: TRPC4 positive allosteric modulators, dose response, cell-based, HEK293 TRPC4/mu-opioid, Fluo-4 calcium, EC20 DAMGO (AID 434941;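 active = earlier screen potentiator hit that boosts the TRPC4 ion channel at some dose, with a dose response; inactive = no potentiation, no dose response, or not a prior hit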;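 note: calcium entry triggered by an EC20 dose of DAMGO at the co-expressed mu-opioid receptor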).
For experiment [9] the target is unchanged. In words: mouse TRPC4 channel inhibitors, dose response, cell-based, HEK293 TRPC4/mu-opioid, Fluo-4 calcium (AID 434942;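 active = primary screen inhibitor hit that blocks the TRPC4 channel at some tested dose, yielding a dose curve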).
Experiment [10] deals with Short transient receptor potential channel 6 (Mus musculus) (UniProt Q61143). In words: inhibition of mouse TRPC6 channel, confirmation, selectivity assay for TRPC4 inhibitor project, cell-based, HEK293, membrane potential dye, duplicate (AID 434948;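 active = active in primary screen and both duplicates, each dropping signal beyond three positive-control SD with fluorescence still positive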). The note with it: HEK293 TRPC6, membrane potential dye fluorescence, at 10 µM, stimulated with maximal-effect acetylcholine; active compounds read high.

Experiment [11] shares this target. The experiment can be described thus: activation of mouse TRPC6 channel, confirmation, selectivity assay for TRPC4 activator project, cell-based, HEK293, membrane potential dye, duplicate (AID 434950;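 active = membrane potential signal rise above negative control mean plus 3 SD in both duplicates, also active in the earlier TRPC4 screen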). The note with it: HEK293 TRPC6, membrane potential fluorescence, at 10 µM; active compounds read high.
Experiment [12] has the same target. The experiment can be described thus: TRPC6 potentiation by TRPC4 potentiator hits, confirmation, selectivity assay for TRPC4 potentiator project, HEK293 cells, membrane potential dye, duplicate (AID 434952;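 active = compound raising the membrane signal above positive-control mean plus 3 SD in both repeats, and a primary screen hit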). The following applies: HEK293 TRPC6, membrane potential dye fluorescence, at 10 µM, maximal acetylcholine added after compound; active compounds read high.
Experiment [13] deals with Short transient receptor potential channel 4 (Mus musculus) (UniProt Q9QUQ5). The experiment can be described thus: calcium flux activators in TRPC4/5HT1a cells, counter-screen for TRPC4 activator project, cell-based, second counter screen, HEK293 TRPC4/5HT1a, Fluo-4 (AID 434977;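 active = calcium signal rise above buffer-control mean plus 5 SD in both duplicates, and also a hit in the primary screen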). The note with it: Fluo-4 calcium flux, at 10 µM; active compounds read high.
The nature of experiment [14]: calcium flux inhibitors in TRPC4/5HT1a cells, confirmation, counter-screen for TRPC4 inhibitor project, cell-based, second counter screen, HEK293 TRPC4/5HT1a, Fluo-4 (AID 434978;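 active = primary screen active whose calcium signal fell more than 3 SD beyond the full-serotonin control mean in both duplicate plates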;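 for outcome: serotonin given first at submaximal then at maximal dose after compound preincubation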). The note with it: Fluo-4 calcium flux, at 10 µM, serotonin added to trigger calcium flux; active compounds read high.
Experiment [15] relates to TRPC4 (mouse), co-expressed with 5HT1a in HEK293. In words: calcium flux potentiators in TRPC4/5HT1a cells, confirmation, counter-screen for TRPC4 potentiator project, cell-based, second counter screen, HEK293 TRPC4/5HT1a, Fluo-4 (AID 434979). The note with it: Fluo-4 calcium flux, at 10 µM, serotonin added at its EC20 dose; active compounds read high.
Experiment [16] is described as follows: calcium flux activation in mu-opioid HEK293 cells, confirmation, counter-screen for TRPC4 activator project, cell-based, HEK293 mu-opioid receptor line (AID 449723;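 active = hit in primary screen, with calcium signal over 5 SD above buffer well mean in both duplicates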;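 note: counter screen cells carry the mu-opioid receptor alone and lack TRPC4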). The note with it: Fluo-4 calcium fluorescence, at 10 µM; active compounds read high.
The nature of experiment [17]: calcium flux enhancement in mu-opioid HEK293 cells, confirmation, counter-screen for TRPC4 allosteric potentiator project, cell-based, HEK293 mu-opioid receptor line (AID 449724;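 active = calcium signal rise more than 3 SD above the low-dose agonist control mean, in both duplicate plates and the primary screen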;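 note: HEK293 cells carrying mu-opioid receptor only with no TRPC4 channel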). The following applies: Fluo-4 calcium flux, at 10 µM, compound added before EC20 DAMGO stimulus; active compounds read high.

Short transient receptor potential channel 6 (Mus musculus), sequence (Q61143 whole entry, looked up): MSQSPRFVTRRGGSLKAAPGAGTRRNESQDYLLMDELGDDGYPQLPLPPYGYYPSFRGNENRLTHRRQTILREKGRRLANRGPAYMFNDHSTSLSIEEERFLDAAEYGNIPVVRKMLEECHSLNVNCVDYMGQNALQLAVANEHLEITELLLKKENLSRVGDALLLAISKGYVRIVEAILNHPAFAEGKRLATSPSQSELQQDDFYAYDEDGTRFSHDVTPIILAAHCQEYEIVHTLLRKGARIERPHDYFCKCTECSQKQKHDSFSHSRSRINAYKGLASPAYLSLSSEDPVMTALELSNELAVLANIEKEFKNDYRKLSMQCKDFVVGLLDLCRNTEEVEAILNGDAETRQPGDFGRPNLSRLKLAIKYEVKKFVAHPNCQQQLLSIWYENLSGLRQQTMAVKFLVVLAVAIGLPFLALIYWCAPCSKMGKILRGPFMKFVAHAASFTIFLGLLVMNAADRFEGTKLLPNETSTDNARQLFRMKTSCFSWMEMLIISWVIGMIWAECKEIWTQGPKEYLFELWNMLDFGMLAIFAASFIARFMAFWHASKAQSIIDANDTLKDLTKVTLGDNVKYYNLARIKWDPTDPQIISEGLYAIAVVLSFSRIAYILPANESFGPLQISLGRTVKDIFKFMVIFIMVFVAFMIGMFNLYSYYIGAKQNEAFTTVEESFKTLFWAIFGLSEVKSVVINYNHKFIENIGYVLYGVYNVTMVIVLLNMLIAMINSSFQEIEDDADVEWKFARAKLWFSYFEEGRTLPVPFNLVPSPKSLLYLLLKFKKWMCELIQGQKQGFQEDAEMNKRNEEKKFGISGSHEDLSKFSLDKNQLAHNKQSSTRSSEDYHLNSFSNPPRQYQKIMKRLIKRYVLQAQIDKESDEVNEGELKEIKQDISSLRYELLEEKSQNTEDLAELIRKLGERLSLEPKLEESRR
Short transient receptor potential channel 4 (Mus musculus), sequence (Q9QUQ5 whole entry, looked up): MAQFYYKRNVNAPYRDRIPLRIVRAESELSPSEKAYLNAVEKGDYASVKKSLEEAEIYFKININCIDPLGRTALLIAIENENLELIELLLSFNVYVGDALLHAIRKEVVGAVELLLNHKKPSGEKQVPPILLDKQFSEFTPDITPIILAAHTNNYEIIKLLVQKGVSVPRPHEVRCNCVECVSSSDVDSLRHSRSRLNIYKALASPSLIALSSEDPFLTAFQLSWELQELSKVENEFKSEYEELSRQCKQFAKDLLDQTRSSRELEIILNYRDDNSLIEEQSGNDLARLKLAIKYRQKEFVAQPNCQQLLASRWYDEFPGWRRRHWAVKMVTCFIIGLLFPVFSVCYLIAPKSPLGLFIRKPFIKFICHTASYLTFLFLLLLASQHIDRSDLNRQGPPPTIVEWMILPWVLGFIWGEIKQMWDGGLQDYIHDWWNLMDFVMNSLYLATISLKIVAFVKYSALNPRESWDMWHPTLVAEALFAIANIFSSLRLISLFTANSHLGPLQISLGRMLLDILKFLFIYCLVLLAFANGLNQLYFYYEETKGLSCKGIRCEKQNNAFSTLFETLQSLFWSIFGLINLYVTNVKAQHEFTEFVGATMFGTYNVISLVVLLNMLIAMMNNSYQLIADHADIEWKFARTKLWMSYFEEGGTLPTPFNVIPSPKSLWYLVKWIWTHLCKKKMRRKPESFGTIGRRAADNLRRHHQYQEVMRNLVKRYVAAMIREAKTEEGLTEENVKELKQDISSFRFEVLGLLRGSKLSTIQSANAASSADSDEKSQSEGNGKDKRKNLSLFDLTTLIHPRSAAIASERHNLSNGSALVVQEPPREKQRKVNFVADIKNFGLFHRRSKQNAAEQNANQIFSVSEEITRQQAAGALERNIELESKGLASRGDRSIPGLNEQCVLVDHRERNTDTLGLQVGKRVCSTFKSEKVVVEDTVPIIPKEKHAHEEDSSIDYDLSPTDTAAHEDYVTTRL

As for `CCOC(=O)C1=C(NC(=S)NC(=O)c2ccccc2)c2ccccc2CC1(C)C`, the outcome in experiment [1], in experiment [2], in experiment [3], in experiment [5], in experiment [6] and in experiment [7] was inactive. Besides, the result in experiment [8], in experiment [9], in experiment [10], in experiment [11], in experiment [12] and in [13] was inactive. For the same compound, the result in [14], in experiment [16] and in experiment [17] was inactive. In addition, the potentiation is 12% (active) in experiment [4] and 27.1% (active) in [15].

With `Cc1ccc(Oc2ccccc2NC(=O)CSCC(=O)Nc2cc(C)on2)cc1`, the outcome in experiment [1], in experiment [2], in [3], in [4], in [6] and in experiment [7] was inactive. The outcome in experiment [8], in experiment [9], in experiment [10], in experiment [11], in experiment [12] and in experiment [13] was inactive. For the same compound, the outcome in experiment [15], in [16] and in [17] was inactive. For the same compound, the inhibition in experiment [5] is 62% (active); in experiment [14], 35.3% (active).

Turning to `C/C(=N\NC(=O)COc1ccc(C)cc1C(C)C)c1ccc(-n2ccnc2)cc1`, the result in experiment [1], in experiment [2], in [3], in experiment [4], in experiment [5] and in experiment [6] was inactive. The outcome in [7], in [8], in experiment [9], in [10], in [11] and in [12] was inactive. The outcome in [13], in [14], in experiment [16] and in experiment [17] was inactive. For the same compound, the potentiation in [15] is 10.4% (active).

In the case of `Cc1ccc(C(=O)c2no[n+]([O-])c2C(=O)c2ccc(C)cc2)cc1`, the outcome in experiment [1], in [2], in [5], in [6], in experiment [7] and in experiment [8] was inactive. The result in [9], in experiment [10], in experiment [11], in experiment [12], in experiment [13] and in experiment [14] was inactive. In addition, the result in experiment [16] and in experiment [17] was inactive. The results for the potentiation in experiment [3], in experiment [4] and in experiment [15] were 23% (active), 89% (active) and 59.9% (active), respectively.

Regarding `CC1(C)CN=c2s/c(=C\c3ccc(Cl)cc3)c(=O)n2C1`, the outcome in experiment [1], in [2], in experiment [3], in [4], in experiment [5] and in [6] was inactive. The outcome in experiment [7], in [8], in experiment [9], in experiment [10], in experiment [11] and in [12] was inactive. The result in experiment [13], in [14], in experiment [16] and in experiment [17] was inactive. In addition, the potentiation in [15] is 25.3% (active).

On to `Cc1ccc(/C=N/NC(=O)CSc2nc3ccccc3n2Cc2ccccc2)o1`, for which the result in experiment [1], in experiment [2], in experiment [3], in experiment [4], in experiment [5] and in experiment [6] was inactive. In addition, the result in [7], in experiment [8], in experiment [9], in [10], in experiment [11] and in [12] was inactive. Further, the result in experiment [13], in experiment [14], in experiment [15], in experiment [16] and in [17] was inactive.

For the compound `COc1cccc(OCc2cc(C(=O)N3CCN(C)C(c4ccccc4)C3)no2)c1` (stereo not given), the result in experiment [1], in experiment [2], in experiment [3], in [4], in experiment [5] and in experiment [6] was inactive. In addition, the result in [7], in experiment [8], in [9], in [10], in experiment [11] and in experiment [12] was inactive. Also, the result in [13], in experiment [14], in experiment [16] and in [17] was inactive. Also, the potentiation in experiment [15] is 16.7% (active).

With `CCN1CCN(c2nc(N)c([N+](=O)[O-])c(Nc3ccc(C)cc3)n2)CC1`, the outcome in experiment [1], in experiment [2], in [5], in experiment [6], in experiment [7] and in experiment [8] was inactive. The outcome in experiment [9], in experiment [10], in experiment [11], in experiment [12], in experiment [13] and in experiment [14] was inactive. Also, the result in [16] and in [17] was inactive. For the same compound, the potentiation in experiment [3] is 22% (active); in experiment [4] it was 13% (active); in [15], 24.9% (active).

Regarding `O=C(Nc1c(F)cc(F)cc1Br)c1cc(-c2ccc(O)cc2)on1`, the result in experiment [1], in experiment [2], in experiment [3], in [4], in experiment [5] and in experiment [6] was inactive. The result in experiment [7], in [8], in experiment [9], in [10], in experiment [11] and in [12] was inactive. The outcome in [13], in experiment [14], in experiment [15], in experiment [16] and in [17] was inactive.

In the case of `CC(C)c1nc(N2CCOCC2)c(C#N)c2c1CCCC2`, the outcome in experiment [1], in experiment [2], in experiment [3], in experiment [4], in experiment [5] and in experiment [6] was inactive. The result in [7], in experiment [8], in experiment [9], in experiment [10], in [11] and in [12] was inactive. The outcome in [13], in [14], in experiment [15], in [16] and in experiment [17] was inactive.

For the compound `CCOc1ccc(-n2cnnn2)cc1S(=O)(=O)NCc1ccccc1`, the result in experiment [1], in experiment [2], in experiment [3], in experiment [4], in [5] and in [6] was inactive. Also, the outcome in experiment [7], in experiment [8], in [9], in experiment [10], in experiment [11] and in [12] was inactive. For the same compound, the result in [13], in experiment [14], in [15], in experiment [16] and in experiment [17] was inactive.

In the case of `CC(C)CCn1c(N2CCN(c3cccc(Cl)c3)CC2)nc2c1c(=O)[nH]c(=O)n2C`, the result in [1], in experiment [2], in experiment [3], in experiment [4], in experiment [5] and in experiment [6] was inactive. Moreover, the result in [7], in [8], in [9], in experiment [10], in experiment [11] and in experiment [12] was inactive. For the same compound, the outcome in [13], in [14], in experiment [15], in experiment [16] and in experiment [17] was inactive.

Take `Cn1c(C(=O)N[C@@H](C(=O)O)c2ccccc2)cc2cc(Cl)ccc21`: the outcome in experiment [1], in experiment [2], in experiment [3], in experiment [4], in experiment [5] and in experiment [6] was inactive. The result in experiment [7], in experiment [8], in [9], in experiment [10], in experiment [11] and in [12] was inactive. The outcome in experiment [13], in experiment [14], in experiment [15], in [16] and in [17] was inactive.

Turning to `CCC(CC)c1nnc(NC(=O)c2c(C)nn(Cc3ccccc3Cl)c2C)s1`, the outcome in [1], in experiment [2], in [3], in [4], in experiment [5] and in experiment [6] was inactive. The result in experiment [7], in experiment [8], in [9], in experiment [10], in experiment [11] and in [12] was inactive. In addition, the outcome in [13], in experiment [14], in experiment [16] and in experiment [17] was inactive. Besides, the potentiation in experiment [15] was 36.2% (active).

For the compound `O=C(OCCCCN1C(=O)c2ccccc2C1=O)c1ccc(S(=O)(=O)N2CCCC2)cc1`, the outcome in [1], in experiment [2], in experiment [3], in [4], in experiment [5] and in experiment [6] was inactive. The outcome in experiment [7], in experiment [8], in experiment [9], in experiment [10], in experiment [11] and in experiment [12] was inactive. Further, the result in experiment [13], in experiment [14], in experiment [15], in experiment [16] and in [17] was inactive.
